Only some compounds are listed: those with a hit (about 1.4% of all), similar ones and a draw of the others.
A3G deaminase = inhibitors of human APOBEC3G DNA deaminase. inhibition, % at 20 µM. recombinant A3G, ssDNA deamination FAM/TAMRA fluorescence. 330,000 compounds, 0.28% hits. Q9HC16;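 active means inhibition of at least 40% at 20 µM, with no more than 30% in the related APOBEC3A deaminase screen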;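 further: plate controls were DMSO wells with A3G for no effect and wells lacking A3G enzyme for full effect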
Target sequence (Q9HC16 whole entry, looked up): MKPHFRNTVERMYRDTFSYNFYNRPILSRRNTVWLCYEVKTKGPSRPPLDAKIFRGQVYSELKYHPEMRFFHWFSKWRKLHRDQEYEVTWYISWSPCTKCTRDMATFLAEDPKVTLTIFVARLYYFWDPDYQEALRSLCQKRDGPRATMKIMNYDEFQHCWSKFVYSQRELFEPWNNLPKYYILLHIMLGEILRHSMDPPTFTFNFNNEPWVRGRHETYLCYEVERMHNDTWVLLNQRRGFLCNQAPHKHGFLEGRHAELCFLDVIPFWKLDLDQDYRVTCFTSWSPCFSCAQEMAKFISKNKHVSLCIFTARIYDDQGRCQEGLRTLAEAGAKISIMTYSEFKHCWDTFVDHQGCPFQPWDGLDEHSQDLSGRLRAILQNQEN
LANA-H2A inh = blocks KSHV LANA binding to histone H2A/H2B. Q9QR71. cell-free LANA-H2A/H2B peptide, fluorescence polarization. inhibition, % (concentration not given with the values). 320,000 compounds, 0.6% hits; in the data active means inhibition mostly above about 10%, no sharp cut-off; inactive means mostly below about 6.7%
A3A deaminase = human APOBEC3A DNA deaminase inhibition; 330,000 compounds, 0.41% hits; recombinant A3A, FAM/TAMRA ssDNA deamination fluorescence; inhibition, % at 20 µM;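 active means at least 40% inhibition at 20 µM here, with at most 30% in a related deaminase screen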;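 further: plate controls were A3A with DMSO for no effect and wells lacking A3A enzyme for full effect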
HDAC3 inh = human HDAC3 inhibition | O15379 | recombinant HDAC3, fluorogenic peptide/trypsin coupled, fluorescence | inhibition, % at 8.3 µM | 320,000 compounds, 0.15% hits | AID 2718; in the data active means inhibition above about 26%, passing the limit was not always enough
An asterisk follows results filed as active.

`Cc1cc(C)c(NC(=O)CNC(=O)c2ccc3c(=O)n4c(nc3c2)CCC4)c(C)c1` gave A3G deaminase -3.4, LANA-H2A inh 4.8, A3A deaminase -0.3 and HDAC3 inh -0.7.
For O=C(Nc1ccccc1N1CCOCC1)c1cc(=O)[nH]c2ccccc12 the results were A3G deaminase -8.1, LANA-H2A inh 1.7, A3A deaminase -2.2 and HDAC3 inh 2.9.
For S=C1NC2=C(CCCC2=C2SCCS2)C(c2ccccc2)N1 (stereo not given) the results were A3G deaminase -5.6, LANA-H2A inh -0.5, A3A deaminase -4.3 and HDAC3 inh 95.0*.
CC(=O)CSc1nnc(Cc2ccc([N+](=O)[O-])cc2)o1 was read as A3G deaminase 0.1, LANA-H2A inh 0.4, A3A deaminase 1.1 and HDAC3 inh 27.9*.
`CCc1ccc(C(=O)N/N=C/c2ccc(Cl)cc2Cl)nc1` gave A3G deaminase -10.8, LANA-H2A inh 40.3*, A3A deaminase -8.0 and HDAC3 inh 8.0.
Screening COc1ccc(C(=O)Nc2c(N)nc(SCC(=O)c3ccccc3)[nH]c2=O)cc1 returned A3G deaminase 3.4, LANA-H2A inh -16.5, A3A deaminase 5.1 and HDAC3 inh 7.3.
O=C(Cn1cnc2c(OCc3ccccc3)ncnc21)NCCCc1ccccc1 was read as A3G deaminase -6.3, LANA-H2A inh 1.8, A3A deaminase -2.7 and HDAC3 inh 3.3.
Cc1ccc(S(=O)(=O)NC2CC2)cc1 was read as A3G deaminase 0.8, LANA-H2A inh -3.1, A3A deaminase 2.5 and HDAC3 inh 0.1.
For NS(=O)(=O)c1cccc(NC(=O)COC(=O)CCC(=O)c2cccs2)c1 the results were A3G deaminase -4.0, LANA-H2A inh -5.1, A3A deaminase 0.1 and HDAC3 inh -5.4.
Cc1ccnc(NS(=O)(=O)c2ccc(NS(=O)(=O)c3ccc([N+](=O)[O-])cc3)cc2)n1 was read as A3G deaminase -5.4, LANA-H2A inh 1.0, A3A deaminase -2.9 and HDAC3 inh -1.9.
`Cc1cccc(C)c1NC(=O)CN(C)C(=O)c1ccc2c(=O)n3c(nc2c1)CCC3` gave A3G deaminase -8.4, LANA-H2A inh 15.1*, A3A deaminase -2.2 and HDAC3 inh -12.0.
Screening CCOc1ccccc1NC(=O)NCCN1CCCCC1 returned A3G deaminase -1.8, LANA-H2A inh 15.4*, A3A deaminase -5.4 and HDAC3 inh -2.0.
Cc1ccc(S(=O)(=O)Cc2ccc([N+](=O)[O-])cc2)cc1 was read as A3G deaminase -4.6, LANA-H2A inh 15.8*, A3A deaminase -4.1 and HDAC3 inh -5.0.
CC1(C)S[C@@H]2[C@H](NC(=O)C(C(=O)O)c3ccccc3)C(=O)N2[C@H]1C(=O)O (stereo not given in full) was read as A3G deaminase -3.2, LANA-H2A inh 26.8* and A3A deaminase -1.2.
COc1ccc2ccccc2c1C(O)c1nccn1C (stereo not given) was read as A3G deaminase -8.9, LANA-H2A inh 38.4*, A3A deaminase -2.3 and HDAC3 inh 0.8.
For COc1ccc(-c2cc(CCC(=O)N3CCN(c4cc(C)ccc4C)CC3)on2)cc1 the results were A3G deaminase 5.0 and A3A deaminase 3.5.
For CN(C)C1(CNC(=O)C2CCC(=O)N(Cc3ccc(Cl)cc3)C2)CCCCC1 (stereo not given) the results were A3G deaminase -3.3, LANA-H2A inh 11.2*, A3A deaminase -1.3 and HDAC3 inh 2.8.
For CC(=O)c1c(C)[nH]c(C(=O)N2CCN(S(=O)(=O)c3ccc(C)cc3C)CC2)c1C the results were A3G deaminase -5.5, LANA-H2A inh 1.3, A3A deaminase -2.1 and HDAC3 inh 6.1.
`CCc1cc2c(=O)oc(-c3ccccc3F)nc2s1` gave A3G deaminase -2.7, LANA-H2A inh -5.1, A3A deaminase 1.3 and HDAC3 inh 69.0*.
Cc1nc(Cl)sc1C(=O)Nc1cccc(Cl)c1 was read as A3G deaminase -3.5, LANA-H2A inh -7.7, A3A deaminase -2.7 and HDAC3 inh -1.3.
CN(C(=O)COC(=O)C12CC3CC(CC(Cl)(C3)C1)C2)c1ccccc1 was read as A3G deaminase -5.7, LANA-H2A inh 4.0, A3A deaminase -3.6 and HDAC3 inh 2.7.

Compound activity as filed in PubChem BioAssay.
